TEAD-YAP inh = TEAD-YAP interaction inhibition, primary screen, TEAD-YAP interaction inhibitor project, luminescence, HEK-TIYL cells | TEAD-Gal4/YAP UAS-luciferase luminescence | inhibition, % at 9.12 µM | actives 1.4% (n = 640,000); in the data active = inhibition above about 32%;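 also: 0% = median of test compound wells and 100% = reference inhibitor wells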
MITF primary = MITF inhibitors, primary screen, biochemical, AlphaScreen, human; Microphthalmia-associated transcription factor (Homo sapiens), O75030; inhibition, % at 2.6 µM; AlphaScreen MITF homodimerization, bead proximity signal; actives 0.91% (n = 650,000); in the data active = inhibition above about 50%;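 also: 0% = vehicle wells with protein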
Target sequence (O75030 whole entry, looked up): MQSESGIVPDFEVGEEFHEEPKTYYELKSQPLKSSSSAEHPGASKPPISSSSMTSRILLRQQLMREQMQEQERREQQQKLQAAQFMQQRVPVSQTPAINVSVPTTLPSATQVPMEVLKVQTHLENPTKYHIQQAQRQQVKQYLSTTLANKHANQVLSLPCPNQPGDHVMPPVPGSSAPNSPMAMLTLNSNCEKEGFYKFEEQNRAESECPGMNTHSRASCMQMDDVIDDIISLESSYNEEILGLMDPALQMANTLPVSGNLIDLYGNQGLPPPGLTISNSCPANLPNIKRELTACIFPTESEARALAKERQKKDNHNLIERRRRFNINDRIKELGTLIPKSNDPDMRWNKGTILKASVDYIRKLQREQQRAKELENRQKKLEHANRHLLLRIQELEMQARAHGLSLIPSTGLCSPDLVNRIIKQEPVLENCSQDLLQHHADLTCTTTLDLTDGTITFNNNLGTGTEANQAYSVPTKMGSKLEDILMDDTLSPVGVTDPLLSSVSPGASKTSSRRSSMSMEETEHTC
GPR151 activ = activators of human GPR151, primary screen, cell-based, PathHunter beta-arrestin, luminescence; G-protein coupled receptor 151 (Homo sapiens), Q8TDV0; PathHunter beta-arrestin GPR151 cells; activation, % at 11.2 µM; actives 1% (n = 650,000); AID 1508602, 2020; in the data active = activation above about 4.9%;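 also: 0% = median of compound wells and 100% = cells with positive control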
FBW7 activator = FBW7 E3 ligase activators, primary screen, biochemical, AlphaScreen, human; actives 0.13% (n = 650,000); AlphaScreen FBW7–phospho-cyclin E peptide binding, activator screen; F-box/WD repeat-containing protein 7 (Homo sapiens), Q969H0; normalized activity (activation), % at 26.1 µM; in the data active = normalized activity above about 1.9%;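 also: purified mutant Fbw7 with reduced substrate affinity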
GPR151 conf act = GPR151 activators, triplicate retest, confirmation, cell-based, PathHunter beta-arrestin, luminescence; AID 1508609, 2020; GPR151 PathHunter beta-arrestin cells, 90 min; % of EA-reagent control over plate median; 6,700 tested, under 10 active; activation, % at 11.2 µM; shares compounds with GPR151 activ;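 active = mean percent activation across replicates above the confirmation screen cutoff of 4.91%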
GPR119 ag = GPR119 activators in beta-arrestin cells, counter-screen for GPR151 activator project, cell-based, PathHunter beta-arrestin, luminescence, triplicate; shares compounds with GPR151 activ; 90 min; 0 = compound-well median, 100 = enzyme-acceptor control; activation, % at 11.2 µM; actives 0.3% (n = 6,700); AID 1508611, 2020;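 active = mean percent activation in the counterscreen above 29.09%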;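 also: counterscreen on off-target GPR119 to flag nonselective hits from the GPR151 activator screen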
Active calls of the source: *; . = no result given. The list is not random: actives were taken first. Their share in the collection is about 3.5%.

SMILES | TEAD-YAP inh | MITF primary | GPR151 activ | FBW7 activator | GPR151 conf act | GPR119 ag
COc1ccccc1S(=O)(=O)Cc1ccc(C(=O)N2CCOCC2)o1 | -17.4 | -7.4 | 46.2* | 0.2 | 0.1 | 6.0
COc1cccc(C2=Nn3c(nnc3-c3ccccc3)SC2)c1 | 10.3 | 5.3 | 0.0 | 0.8 | . | .
O=C(O)CSC(SCC(=O)O)c1ccc([N+](=O)[O-])cc1 | -4.6 | -2.7 | 1.1 | -0.2 | . | .
COC(=O)Cn1nnc2c(cnn2-c2ccccc2)c1=O | -39.1 | 9.7 | -2.5 | 0.8 | . | .
CCCCCOC(=O)c1ccc(N2C(=O)c3cc(Cl)c(Cl)cc3C2=O)cc1 | -9.1 | -4.7 | 1.1 | 0.0 | . | .
CCS(=O)(=O)N1CCN(Cc2ccccc2Br)CC1 | 6.6 | 46.9 | -1.5 | -0.1 | . | .
OCCN1CCN(Cc2ccc3c(c2)Cc2ccccc2-3)CC1 | -8.6 | -4.1 | 2.5 | -0.1 | . | .
C=CCOC(=O)c1cc(-c2ccc(/C=N/Nc3nn[nH]n3)o2)ccc1Cl | -20.6 | 15.2 | 5.0* | 0.2 | 0.7 | 2.6
COc1ccc(Cl)cc1NC(=O)C1CC2CCCN2C12C(=O)N(C)c1ccccc12 (stereo unspecified) | 3.7 | -2.2 | 2.6 | -0.1 | . | .
CCCCC1=CC2=C(c3ccco3)C(=O)C(C)(OC(=O)c3ccc(Cl)nc3)C(=O)C2=CO1 (stereo unspecified) | . | -7.0 | 6.5* | -0.3 | -0.3 | -16.1
COc1cc([N+](=O)[O-])ccc1NC(=O)Nc1ccc(Cl)cc1F | -1.1 | -6.3 | 6.2* | -0.1 | 2.2 | 9.3
Cc1ccccc1CSc1nc(=O)n(CCCO)c2c1CCCC2 | -1.4 | -3.5 | -0.9 | 0.1 | . | .
CN1CCN(c2ccc(-c3nc(NCCN4CCOCC4)c4ncn(-c5ccsc5)c4n3)cc2)CC1 | 9.5 | -2.1 | 2.1 | -0.1 | . | .
Cc1ccc2c(c1)-c1c(cnn1CC(=O)NCCN(C)C)CO2 | -0.8 | -0.3 | 10.6* | 0.0 | -0.2 | 5.3
CCOc1ccc(Nc2nc(NCc3ccco3)c3ccccc3n2)cc1 | 49.0* | -3.1 | 5.1* | -0.2 | -0.2 | 11.4
CC(=O)N1CCOc2cc(S(=O)(=O)N3CCC(Cc4ccccc4)CC3)c(C)cc21 | 0.3 | -2.4 | 5.0* | -0.1 | 0.4 | 2.5
CCCNS(=O)(=O)c1ccc(F)c(C(=O)Nc2cc(Cl)ccc2OC)c1 | -10.3 | 8.0 | 5.8* | 0.7 | -1.0 | -2.0
CCOc1ccc(/C=N/NC(=O)C(=O)NC2CC2)cc1 | -1.0 | 18.6 | 5.7* | 0.4 | 1.1 | 3.8
Cc1ccc(NC(=O)NC23CC4CC(CC(C4)C2)C3)cc1 | -22.2 | -7.1 | 5.6* | -0.1 | 0.6 | 3.4
Cc1ccc(-n2cnc3cc(C(=O)NCCc4ccccc4)ccc32)c(C)c1 | 5.7 | -7.1 | 5.5* | -0.1 | 0.3 | -12.2
CCCNc1nc(N2CCc3ccccc3C2)nc2c1ncn2-c1ccsc1 | -26.1 | 21.8 | -0.4 | 0.0 | . | .
Cc1ccc2c(c1)-c1c(cnn1CC(=O)NC1CC1)CO2 | 20.9 | 6.4 | 6.1* | 0.6 | -0.2 | -3.2
O=C(C1CCC(CNc2c(N3CCCC3)c(=O)c2=O)CC1)N1CCc2ccccc21 (stereo unspecified) | -1.0 | 11.3 | 5.3* | -0.1 | -1.4 | -15.1
O=C(CN1C(=O)/C(=C\c2cccc(Cl)c2)Sc2ccccc21)NCc1cccnc1 | -6.7 | 5.9 | 0.3 | -0.2 | . | .
O=C(Cc1cc(=O)[nH]c(=O)[nH]1)NCc1ccc2c(c1)OCO2 | 2.4 | 9.7 | 8.6* | 0.0 | 0.1 | 4.8
CCCCOc1ccc(-c2nc(C=Nc3ccc(F)c(Cl)c3)c(O)o2)cc1 | -5.9 | -3.6 | 2.0 | -0.1 | . | .
COc1ccc(CN2CCN(C(=O)c3cccnc3)CC2)c(OC)c1OC | 10.4 | 31.6 | 0.7 | 0.0 | . | .
CC(C)Oc1ccc(C2CC(=O)NC(=O)C2)cc1 | 0.4 | 23.8 | 6.7* | 0.6 | -0.3 | 13.0

Screening data as filed in PubChem BioAssay.
